Key:
Test in all cases: PBM binding z-score (relative to random genomic background probes); higher = stronger binding; sequences stand for … in GC…GCGATTGACAGCGTAGAATGAAGG
[1] = test system: RARb homodimer (NR concentration 270 nM)
Summary of the method: (§1)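 Binding z-scores take random background probes as their reference. They come from custom Agilent 4×180K protein-binding microarrays incubated 1 h with ligand-free nuclear receptor dimers, with antibodies against each partner (one per run) detecting binding. Scanned fluorescence was regression-normalized.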

[2] = test system: RARg:RXRa (NR concentration 270 nM, RXRa partner concentration 90 nM)
Summary of the method: as §1

[3] = test system: RARg homodimer (NR concentration 270 nM)
Summary of the method: as §1

[4] = test system: RXRa DBDmut IVT, anti-RXR (DBD mutation: RXRa K156A/R161A, NR concentration 90 nM)
Summary of the method: as §1

[5] = test system: RXRa homodimer (NR concentration 180 nM)
Summary of the method: as §1

[6] = test system: THRa:RXRa (NR concentration 90 nM, RXRa partner concentration 90 nM)
Summary of the method: as §1

[7] = test system: THRa homodimer (NR concentration 90 nM)
Summary of the method: as §1

[8] = test system: VDR:RXRa (NR concentration 270 nM, RXRa partner concentration 90 nM)
Summary of the method: as §1

[9] = test system: VDR homodimer (NR concentration 270 nM)
Summary of the method: as §1

Row | Sequence | PBM binding z-score [1] | PBM binding z-score [2] | PBM binding z-score [3] | PBM binding z-score [4] | PBM binding z-score [5] | PBM binding z-score [6] | PBM binding z-score [7] | PBM binding z-score [8] | PBM binding z-score [9]
1 | GCTAGCAGGCCATTTGGGTTACTCAATGACGGGC | -0.137 | -0.0989 | 0.178 | -0.102 | 0.0436 | 0.307 | -0.64 | -0.436 | -0.276
2 | GCGACTGGGGGAAAGCAGGTTACCATAAGGTTGG | 0.976 | 0.585 | 0.39 | 0.147 | 0.696 | 2.25 | 0.613 | 0.39 | 0.229
3 | ATCTCTAGGTAAGACTCGGTTCAGTGAAGAACGC | 0.578 | 0.12 | 0.211 | 0.708 | 0.162 | 0.549 | 0.875 | 1.05 | 2.06
4 | CGTCGAAGTTCAAGGTAACGTAACAGAAAGCAGC | 1.95 | 2.79 | 3.25 | 3.69 | 2.21 | 2.07 | 0.792 | 2.09 | 1.74
5 | CCTTACGTGTCAAGGTTATAGCACGGGTGGTACG | 1.28 | 1.34 | 1.35 | -0.145 | 1.11 | 1.57 | 0.906 | 0.738 | 0.926
6 | ATATGTAGGTAATCGGGTCATTCAGTTTGCGCAT | 2.15 | 2.06 | 1.32 | 1.13 | 2.55 | 3.16 | 2.46 | 4.7 | 3.14
7 | CCTACTGGGCCACGAAAGGTCATTTATTCAGTGA | 4.32 | 4.41 | 4.2 | 0.751 | 4.96 | 3.5 | 0.944 | 4.27 | 2.76
8 | GCTGCTAGGTCAGGTTGGTCAGCTAGCGGGTACG | 2.7 | 2.69 | 3.44 | 0.414 | 0.963 | 1.71 | 0.421 | 0.267 | -0.146
9 | GCTTACGGGTCAAAGGGTATAGCATGAATAGAAT | 2.63 | 5.24 | 4.04 | 2.41 | 7.03 | 2.8 | -0.191 | 5.84 | 1.45
10 | TCTCGGAGTACACGAAAGGTCAGAGCTCGACATC | 4.24 | 3.91 | 3.72 | 1.14 | 3.87 | 3.02 | 0.15 | 3.41 | 0.908
11 | TCTCGGAGGACACGAACGGTCAGAGCTCGACATC | 1.89 | 1.02 | 2.34 | 0.557 | 0.138 | 1.44 | 0.357 | 0.073 | -0.389
12 | CAAACTAGGTCAAAGGTCGAAGTCGAGCCAACCA | 3.9 | 7.26 | 5.75 | 2.51 | 8.7 | 4.01 | 0.604 | 5.03 | 1.73
13 | TAACCTAGGTCATGCGGGCCAGTATAGTGTCGGC | 3.44 | 4.53 | 4.39 | 1.15 | 3.58 | 3.32 | 1.23 | 3.55 | 1.05
14 | TCTATTAGTTAAAGGGCAACCGACGAGTCCGTTT | 2.17 | 1.22 | 1.42 | 1.7 | 1.28 | 0.666 | -0.0439 | 1.46 | 1.77
15 | TCGAGTGGGTTAGTCGGGGCATTCAGCCAACATA | 0.697 | -0.203 | -0.276 | 0.51 | -0.199 | 1.18 | 0.456 | 2.25 | 0.85
16 | GGAACGTGGGCAAAGTTGATAGCATCTGTCGACG | -0.345 | -0.158 | -0.178 | -0.177 | -0.03 | -0.579 | -0.838 | -0.399 | -0.389
17 | GCTTACGCGTCAAAGGTTATAGCATGAATAGAAT | 0.965 | 1.43 | 0.64 | 0.189 | 3.35 | 1.65 | -0.774 | 1.12 | -0.203
18 | ACTAGCATGCCAAGTTTGGGTCACTCAAACAAAG | 1.71 | 1.43 | 0.744 | -0.167 | 0.674 | 2.19 | 0.882 | 0.531 | 0.673
19 | GCTAGCAGGCCATTTTGGTCACTCAATGACGGGC | 0.0226 | -0.296 | 0.212 | -0.337 | -0.426 | -0.234 | -0.974 | -0.816 | -0.748
20 | CGCCCAAGGTCAATGCTAGGTCAGTGAAAGCATT | 5.07 | 7.39 | 6.43 | 2.91 | 5.06 | 4.28 | 2.72 | 4.59 | 2.51
21 | TCATATATGTAAATGCTAGGTGAAAGTCCGATCT | 0.368 | 0.1 | 0.244 | 1.18 | 0.654 | 1.01 | 0.597 | 0.934 | -0.0734
22 | TCTTGTTGATCAACAGGAGGTTAAGAAAGATCGA | 0.286 | 0.304 | 0.198 | 0.0758 | 0.644 | 0.723 | -0.731 | 0.368 | -0.304
23 | AGAATGAGGTTATAAGTAGATCAGGGAAGAAAGT | 0.89 | 1.35 | 0.794 | 1.41 | 2.12 | 2.1 | 0.689 | 1.26 | 1.09
24 | CTAGACAGGTGAGAAGGTAACTCAGCCTCGATTA | 0.253 | 0.538 | 0.499 | -0.295 | 0.228 | 0.0525 | -0.0949 | -0.342 | -0.377
25 | CTCGAAAGGTCGGTTGAGGTAAGTATACGGATAA | 1.72 | 2.37 | 2.35 | 0.522 | 1.83 | 4.54 | 0.648 | 1.57 | 0.257
26 | CGTCCAAGGTCATAGGAGGTCGGTGAAGACAGAT | 4.09 | 6.01 | 6.48 | 3.77 | 6.13 | 4.77 | 2.45 | 5.71 | 3.77

Row | Sequence | PBM binding z-score [1] | PBM binding z-score [2] | PBM binding z-score [3] | PBM binding z-score [4] | PBM binding z-score [5] | PBM binding z-score [6] | PBM binding z-score [7] | PBM binding z-score [8] | PBM binding z-score [9]
27 | GCATATAGGTAATACAAGGAGAAAGTCCGATTGT | -0.449 | 0.152 | 0.156 | 0.562 | -0.0159 | 1.9 | -0.606 | -0.177 | -0.234
28 | ATCTCTAGGTGACAAGTTCAGTGAAAGAGAGGAC | 2.34 | 2.03 | 1.82 | 0.449 | 1.09 | 1.71 | 0.652 | 1.63 | 2.05
29 | CGTCCAAGTTCAAGGTCAGTGAAAGAGACTCGAA | 4.11 | 4.76 | 5.33 | 4.51 | 3.82 | 3.56 | 2.47 | 3.88 | 4.98
30 | TCTGTTAGGTCAACGATGGTCAGCTAATCTGCTA | 3.65 | 4.38 | 4.93 | 1.61 | 3.2 | 3.73 | 2.76 | 2.46 | 0.727
31 | TGAATGAGGTTAAACATCAGGGAACGTGGCGTCG | 0.708 | 2.37 | 1.44 | 1.35 | 3.15 | 2.65 | 0.474 | 1.87 | 0.833
32 | GATACAGGGTCAAGGCCAGAGTTCGCGTATTGAT | 4.11 | 5.64 | 5.19 | 2.9 | 6.18 | 3.64 | 1.21 | 5.31 | 4.76
33 | GGAACGAGGGCATCCGAGTTGATAGCATGGCGAT | 0.756 | 1.28 | 1.71 | 2.26 | 0.974 | 3.08 | -0.359 | 3.18 | 2.33
34 | CCTACTGGGCCATCAGGTCATCGATATCAACGTT | 2.83 | 2.31 | 2.29 | 0.257 | 1.58 | 3.45 | 3.33 | 1.77 | 1.24
35 | ACTATAAGTTGAGACGAGGGCAACCGATAGGTTG | 1.57 | 1.19 | 1.21 | 0.723 | 0.925 | 3.73 | 0.194 | 1.75 | 1.39
36 | TCTTGCAGGCCAGAGGGTCACTCAAGAGGTACGG | 2.73 | 2.73 | 2.38 | 0.074 | 2.37 | 1.79 | -0.22 | 1.7 | 0.546
37 | CATACAGGGTCAGTTAGGCCAGAGTAGGGACGGC | 2.87 | 3.61 | 3.84 | 1.68 | 2.94 | 2.77 | 1.04 | 3.05 | 1.69
38 | ACTAGCAGGCCAAGGGCCACTCAAGATTAGTCCG | 0.598 | 0.143 | 0.443 | -0.506 | 0.0111 | -0.212 | -0.921 | -0.798 | -0.964
39 | CCTAGTTGGTCAAGGTCACACAAGCTATAGGTAC | 4.53 | 4.81 | 4.89 | 2.26 | 4.88 | 4.19 | 3.83 | 4.38 | 3.72
40 | CCGACTGGGGAAAAGGTTACCATACTCAGTACGA | 1.79 | 1.37 | 0.901 | 0.237 | 1.86 | 1.05 | -0.101 | 0.397 | 0.0305
41 | GCTGCTAGGTCAGGTTGGTCAGCTGACGGGTACG | 2.62 | 2.79 | 3.56 | 0.752 | 1.09 | 1.81 | 0.492 | 0.533 | 0.505
42 | CCAGACAGGTGAGCAGGTAACTCAGCCTCGATTA | 0.399 | 0.113 | 0.308 | -0.0126 | -0.115 | 0.218 | 0.165 | -0.287 | -0.319
43 | CCTTTCGGGTCACTCCAGGTTATAGCATCGGAGT | 3.43 | 4.46 | 4.55 | 2.36 | 4.03 | 5.16 | 3.18 | 4.19 | 1.87
44 | TCATATAGGTAAACAGGTGCAAGTCCGTAAGTTA | 0.278 | 0.453 | 0.0324 | 1.32 | 1.27 | 0.672 | 0.416 | 3.49 | 1.14
45 | CCGACTAGGGCATAAGGTTACCATAAGCCAGCCC | 1.76 | 2.19 | 1.34 | -0.152 | 1.35 | 2.17 | 1.08 | 0.257 | -0.17
46 | TCGAGTAGGTTAGGGGCATGCAGAATGGCGTCGA | 1.07 | 0.351 | 0.462 | 0.22 | 0.663 | 0.973 | 0.12 | 0.195 | 0.0612
47 | AGAACGAGGGCACTGAGTTGATAGCACGGGTGGC | 0.877 | 1.03 | 1.64 | 1.71 | 1.02 | 1.19 | 0.176 | 4.52 | 2.94
48 | ATATGTAGGTTATCGGGACATTCAGTTTGCGCAT | 1.09 | 0.79 | 1.16 | 0.776 | 1.03 | 1.72 | 1.55 | 1.04 | 1.48
49 | ACTAGCCGGCCAAGGGTCACTCAAGATTAGTCCG | 3.6 | 3.96 | 3.47 | -0.0861 | 3.65 | 2.5 | 0.383 | 2.59 | 0.509
50 | CAAACTAGGTCAAAGGTCTAAGTCGAGCCAACCA | 2.9 | 4.76 | 4.45 | 1.96 | 4.93 | 3 | 0.688 | 2.98 | 1.09
51 | TGAATGAGGGTAAAGATCAGGGAACGTGGCGTCG | -0.018 | 0.443 | 0.391 | -0.234 | 1.07 | 0.432 | -0.386 | -0.0441 | -0.201
52 | CCTTACGGGTCACGCGGTTATAGCACGACGAGCG | 3.87 | 5.86 | 5.88 | 1.3 | 6.68 | 3.17 | 0.416 | 4.4 | 1.19

Source: the supplement of paper PMC6555819
